Results: PubChem BioAssay (NCATS)
Records with an inconclusive call do not appear. A number with no mark means an inactive call. Activity calls are given as the source filed them. Calls follow the shape of the dose curve; as a rule, active = well fitted inhibition curve with a large enough effect; inconclusive = small, poorly fitted or top-dose-only effect; inactive = flat fitted curve, though single readings scatter. Residues, ends and D or L forms follow the SMILES beside them. *: point of attachment. Cbz = O=C(OCc1ccccc1)*

tested on: Zika virus NS2B-NS3 protease; assay: Primary screen GU AMC qHTS for Zika virus inhibitors (AID 1347154); conditions: Zika NS2B-NS3 unlinked protease, AMC fluorogenic substrate; series mostly up to 54.1 µM; activity change, negative = inhibition: at the top concentration;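 also: 0% = no-inhibitor control and -100% = no-enzyme control; nearly all actives have a fitted effect of over 70% in size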
Procedure, shortened: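 Unlinked Zika NS2B hydrophilic domain/NS3 protease domain noncovalent complex (25 nM final) in 10 mM Tris-HCl pH 8.0, 0.01% Tween 20, with AMC peptide substrate. Fluorescence (ex 340, em 450 nm) change over 15 min, room temperature; percent inhibition fitted to 4-parameter Hill equation.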

Row | SMILES | activity change, negative = inhibition | Potency
1 | CC(=O)O[C@H]1C[C@@H]2CC[C@H]3[C@H]4C[C@H]([N+]5(C)CCCCC5)[C@@H](OC(C)=O)[C@@]4(C)CC[C@@H]3[C@@]2(C)C[C@H]1N1CCCCC1 | -10% | –
2 | O=C(C=CC#Cc1cccc(NS(=O)(=O)c2ccccc2)c1)NO | -6.43% | –
3 | CC[C@@]1([C@@H]2O[C@@H]([C@H]3O[C@@](O)(CO)[C@H](C)C[C@H]3C)C[C@H]2C)CC[C@H]([C@]2(C)CC[C@]3(C[C@H](O)[C@@H](C)[C@@H]([C@@H](C)[C@@H](OC)[C@H](C)C(=O)O)O3)O2)O1 | -11.9% [at 25.8 µM] | –
4 | NC(=O)c1ncn([C@@H]2O[C@H](CO)[C@@H](O)[C@@H]2O)c1O | 4.22% | –
5 | NC(=O)c1ncn([C@@H]2O[C@H](CO)[C@@H](O)[C@@H]2O)c1N | -12% | –
6 | c1ccc(CNc2nc(NCc3ccccc3)c3ccccc3n2)cc1 | -2.38% | –
7 | CC(C)C[C@@H](C=O)NC(=O)[C@H](CC(C)C)NC(=O)[C@H](CC(C)C)NC(=O)OCc1ccccc1 (Cbz-Leu-Leu-Leu-aldehyde) | – | inactive
8 | COc1cc(C(C)C)c(Oc2cnc(NC(CO)CO)nc2N)cc1I | 1.4% | –
9 | COC[C@H](NC(=O)c1cnc(C)s1)C(=O)N[C@@H](COC)C(=O)N[C@@H](Cc1ccccc1)C(=O)[C@@]1(C)CO1 | -3.74% | –
10 | CC(=CC(=O)Nc1ccccc1C(=O)O)c1ccc2ccccc2c1 | -21.2% | –
11 | O=C1NC(=O)[C@@H](c2cn3c4c(cccc24)CCC3)[C@H]1c1c[nH]c2ccccc12 | 14.2% | –
12 | CCOC(=O)C1=C(C)NC(=S)NC1c1cccc(O)c1 (stereo not given) | -6.36% | –
13 | CCCCCCCCCCCC(CC1OC(=O)C1CCCCCC)OC(=O)C(CC(C)C)NC=O (stereo not given) | -10.3% | –
14 | CCCCCN=C(N)NN=Cc1c[nH]c2ccc(OC)cc12 | -1.37% | –
15 | O=C(O)[C@H](CC(=O)N1C[C@@H]2CCCC[C@H]2C1)Cc1ccccc1 | 20.5% | –
16 | O=C(O)C[C@H](O)C[C@H](O)C=Cc1c(C2CC2)nc2ccccc2c1-c1ccc(F)cc1 | 21.5% | –
17 | Cc1ccc([N+](=O)[O-])cc1S(=O)(=O)N(C)N=Cc1cnc2ccc(Br)cn12 | -8.17% | –
18 | CC(C(C)N1CC(=O)NC(=O)C1)N1CC(=O)NC(=O)C1 (stereo not given) | -7.21% | –

Row | SMILES | activity change, negative = inhibition | Potency
19 | COC(=O)C=CC(=O)OC | 8.58% | –
20 | O=C(O)C=Cc1ccc(Cn2ccnc2)cc1 | -2.82% | –
21 | C=C1C[C@@]2(O)O[C@@]3(C[C@H]2C(C)C)[C@H](C)CC[C@H]13 | -1.39% | –
22 | O=S(=O)(O)CCSSCCS(=O)(=O)O | 3.29% | –
23 | CC1(C)CC(O)CC(C)(C)N1[O] | 12.8% | –
24 | CCCNS(=O)(=O)Nc1ncnc(OCCOc2ncc(Br)cn2)c1-c1ccc(Br)cc1 | -6.17% | –
25 | C[C@@H](Oc1ccc2[nH]nc(C=Cc3cnn(CCO)c3)c2c1)c1c(Cl)cncc1Cl | -6.42% | –
26 | C#Cc1cccc(Nc2ncnc3cc(OCCOC)c(OCCO)cc23)c1 | 1.33% | –
27 | CNC(=O)Nc1ccc(-c2nc(N3CC4CCC(C3)O4)c3cnn(C4CCC5(CC4)OCCO5)c3n2)cc1 | -12.8% | –
28 | C[C@]12CC[C@@H]3c4ccc(O)cc4CC[C@H]3[C@H]1CC[C@H]2O | 8.13% | –
29 | COc1ccc2c(c1OC)C(=O)OC2[C@H]1c2c(cc3c(c2OC)OCO3)CCN1C (stereo not given in full) | 8.27% | –
30 | COc1ccc(C=Cc2cc(OC)c(OC)c(OC)c2)cc1NC(=O)[C@H](N)CO | -10.3% | –
31 | CC(C)OC(=O)[C@H](C)N[P@](=O)(OC[C@H]1O[C@@H](n2ccc(=O)[nH]c2=O)[C@](C)(F)[C@H]1O)Oc1ccccc1 | 10.5% | –
32 | O=C(O)C(=O)Nc1cccc(C2=NN=N[N]2)c1 | -2.58% | –
33 | O=c1[nH]c(=O)n([C@H]2C[C@@H](O)[C@@H](CO)O2)cc1F | 6.03% | –
34 | C[C@H](NC(=O)C(C#N)=Cc1cccc(Br)n1)c1ccccc1 | 5.08% | –
35 | COc1cccc2c1C(=O)c1c(O)c3c(c(O)c1C2=O)C[C@@](O)(C(=O)CO)C[C@H]3O[C@H]1C[C@H](N)[C@H](O)[C@H](C)O1 | -4.53% | –
